This is an account of results in PubChem BioAssay AID2733 (National Center for Advancing Translational Sciences (NCATS), 2010).

Records with an inconclusive call do not appear. Calls of active or inactive are those of the source. Calls come from the whole dose curve; as a rule, active = well fitted inhibition curve with a large enough effect; inconclusive = small, poorly fitted or top-dose-only effect; inactive = flat fitted curve, though single readings scatter.

The assay is described as follows: High Content Assay for Compounds that inhibit the Assembly of the Perinucleolar Compartment: PC3M Cytotoxicity. To be noted: PC3M cells, ATPLite luminescence viability, 24 h; series mostly up to 46.1 µM. The procedure, abridged:
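PC3M-GFP cells (2000/well) adhered 4 h, then given 23 nl of compound stock in duplicate. After 24 h at 37 C, ATP measured by ATPLite luminescence; camptothecin positive control, DMSO negative.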
For the molecule `COc1cc(C(=O)Oc2ccccc2/C=N/NC(=O)c2ccc(Cl)cc2)cc(OC)c1OC`, the Potency was 11.2 µM (active).
With `Cc1cc(C)c(S(=O)(=O)/N=C2/C=C(Sc3ncn[nH]3)C(=O)c3ccccc32)cc1C` the figure was 14.1 µM (active); with `O=S(=O)(Nc1cc(Sc2cccc3cccnc23)c(O)c2ccccc12)c1ccc(F)cc1`, 15.8 µM (active).
With `O=C(N/N=C/c1cc2c3c(c1O)CCCN3CCC2)c1ccccc1O` the figure was 3.16 µM (active); with `Cc1cccc(C)c1Nc1c(-c2ccc(N3CCOCC3)cc2)nc2ncccn12`, “inactive”.
